What follows are compounds tested on T1, CTK. Details: concentration: 1 μM, replicates: in singlicate; n = 1.
T1 construct: gene MATK
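Further: KINOMEscan kinase panel screen.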

| Structure (SMILES) | %Inh [%] |
| --- | --- |
| CCc1nc(-c2cccc(C)c2)c(-c2ccncc2)s1 | 0 |
| COc1cc(OC)cc(-c2cc3cnc(N)nc3nc2NC(=O)NC(C)(C)C)c1 | 1 |
| Nc1ncnc2c1ncn2-c1cccc(F)c1 [SKF-97560] | 22 |
| COc1cc2ncn(-c3cc(OCc4ccncc4)c(C(N)=O)s3)c2cc1OC [GSK336313] | 0 |
| Fc1cccc(CSc2nnc(-c3ccc4c(c3)CCO4)o2)c1 | 11 |
| CCC(=O)c1c(-c2ccccc2)c2cc(Cl)ccc2c(=O)n1Cc1cc(S(C)(=O)=O)n(CCC(C)(C)O)n1 | 0 |
| CCn1c(-c2ccoc2)nc2cnccc21 [SB-733887] | 0 |
| CCc1ccc(-c2ccc3c(c2)-c2nn(C)cc2S(=O)(=O)N3C)cc1 | 0 |
| COc1ccc(-c2coc3ccc(-c4nnc(SCc5cccc(C#N)c5)o4)cc23)cc1 | 0 |
| COC(=O)c1c(-c2ccccc2)c2cc(C)ccc2c(=O)n1Cc1ccccc1 | 0 |
| Cl.NS(=O)(=O)c1cccc(Nc2cc(-c3ccc(F)cc3)n[nH]2)c1 [GW824645] | 19 |
| COC(=O)c1c(-c2ccccc2)c2cc(Br)ccc2c(=O)n1Cc1ccc(NC(=O)CCC(=O)O)cc1 | 6 |
| COc1ccc(CNC(=O)NC2CCN(c3ccnc(Nc4ccc(F)cc4)n3)C2)cc1 (centres unmarked) [GSK1379706] | 0 |
| CCS(=O)(=O)c1ccc(OC)c(Nc2ncc(-c3ccc(F)cc3)o2)c1.Cl [GW591947] | 0 |

Reference: PMC5540273 (PLoS ONE, 2017)
